Experimental data published in PubChem BioAssay (NCI).
Compounds without any hit were thinned out: in the full panel of roughly 79,000, 15% have a hit. Activity calls are given as the source filed them. No stated cut-off is given here; in the data, active means growth inhibition above about 70%; inactive means the rest.

Key:
[1] = NCI Yeast Anticancer Drug Screen. Data for the rad52 strain (AID 147);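 further: 0% = growth of vehicle-treated control cultures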; conditions: S. cerevisiae rad52 mutant growth inhibition, hits give high values
Procedure, shortened: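 Growth of repair-deficient yeast cells was compared between compound-treated and vehicle-treated cultures to give percent inhibition.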

[2] = NCI Yeast Anticancer Drug Screen. Data for the wt1 strain (AID 149);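 further: 0% = growth of vehicle-treated wt1 cultures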; conditions: S. cerevisiae wt1 strain (SPY 50644) growth inhibition, hits give high values
Procedure, shortened: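 wt1 strain grown with compound or vehicle; inhibition taken from the growth difference.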

[3] = NCI Yeast Anticancer Drug Screen. Data for the rad50EPP+ strain (AID 151);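 further: 0% = growth of vehicle-treated control cultures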; conditions: S. cerevisiae rad50 mutant strain, hits give high values
Procedure, shortened: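 Measured: growth inhibition of rad50EPP+ yeast. Reference: vehicle-treated controls. Screen uses strains with defined genetic alterations in DNA damage repair or cell cycle control.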

[4] = NCI Yeast Anticancer Drug Screen. Data for the rad50 strain (AID 155);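 further: 0% = growth of vehicle-only cultures of the same strain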; conditions: S. cerevisiae rad50 strain growth inhibition, hits give high values
Procedure, shortened: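 DNA repair mutant yeast, compound exposure, growth read-out; inhibition is taken relative to vehicle.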

[5] = NCI Yeast Anticancer Drug Screen. Data for the mec2-1 strain (AID 157); conditions: S. cerevisiae mec2-1 strain, hits give high values
Procedure, shortened: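 Compounds were applied to mec2-1 yeast cells. Their growth was then compared with that of vehicle-treated cultures to give growth inhibition.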

[6] = NCI Yeast Anticancer Drug Screen. Data for the rad14 strain (AID 159);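 further: 0% = growth of vehicle-treated control cultures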; conditions: S. cerevisiae rad14 strain growth inhibition, hits give high values
Procedure, shortened: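 DNA repair-defective yeast, compound-exposed; % growth inhibition derived by comparison with vehicle-treated controls.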

[7] = NCI Yeast Anticancer Drug Screen. Data for the sgs1 mgt1 strain (AID 161);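 further: 0% = growth of cultures given vehicle only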; conditions: S. cerevisiae sgs1 mgt1 strain, hits give high values
Procedure, shortened: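 Yeast cells carrying a defined DNA-repair defect were exposed to test compounds. Growth inhibition was measured relative to vehicle-treated controls.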

[8] = NCI Yeast Anticancer Drug Screen. Data for the CLN2oe strain (AID 163);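 further: 0% = growth of vehicle-only control cultures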; conditions: S. cerevisiae CLN2oe strain, hits give high values
Procedure, shortened: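 Cells of an engineered yeast line with disturbed cell-cycle regulation are treated with compound. Inhibition of growth is then calculated relative to the vehicle-treated reference.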

[9] = NCI Yeast Anticancer Drug Screen. Data for the cln2 rad14 strain (AID 165);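 further: 0% = growth equal to vehicle treated cultures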; conditions: S. cerevisiae cln2 rad14 strain, hits give high values
Procedure, shortened: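 Strain: cln2 rad14 yeast, altered in cell cycle control and DNA damage repair. Read-out: growth inhibition vs vehicle.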

[10] = NCI Yeast Anticancer Drug Screen. Data for the bub3 strain (AID 167); conditions: S. cerevisiae bub3 mutant strain, hits give high values
Procedure, shortened: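 In this screen, a yeast mutant lacking normal mitotic checkpoint function is challenged with compound. Relative growth versus vehicle gives the inhibition value.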

[11] = NCI Yeast Anticancer Drug Screen. Data for the mlh1 strain (AID 171);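 further: 0% = growth of vehicle-treated control cultures of the same strain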; conditions: S. cerevisiae mlh1 strain growth inhibition, hits give high values
Procedure, shortened: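 Test agents were incubated with yeast bearing a defined DNA damage repair or cell cycle control alteration; values are growth inhibition normalised to vehicle-treated cultures.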

[12] = NCI Yeast Anticancer Drug Screen. Data for the sgs1 strain (AID 173);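 further: 0% = growth of vehicle-only control cultures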; conditions: S. cerevisiae sgs1 mutant, hits give high values
Procedure, shortened: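 Strain with an altered DNA repair or cell cycle pathway exposed to compound. Growth then measured. Value = inhibition versus vehicle control.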

[13] = NCI Yeast Anticancer Drug Screen. Data for the mlh1 rad18 strain (AID 175); conditions: S. cerevisiae mlh1 rad18 strain growth inhibition, hits give high values
Procedure, shortened: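 A repair-deficient yeast strain is exposed to test compound, and growth is scored relative to vehicle-treated controls.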

[14] = NCI Yeast Anticancer Drug Screen. Data for the rad18 strain (AID 177); conditions: S. cerevisiae rad18 mutant growth inhibition, hits give high values
Procedure, shortened: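 DNA-repair-defective yeast; compound treatment; growth inhibition scored against vehicle.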

[15] = NCI Yeast Anticancer Drug Screen. Data for the wt2 strain (AID 169);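 further: 0% = growth of vehicle-treated yeast cultures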; conditions: S. cerevisiae wt2 strain growth inhibition, hits give high values
Procedure, shortened: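 Growth of compound-treated yeast is measured and expressed as inhibition relative to vehicle-only controls.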

[16] = at 5.0 µM (retest, dose inferred, filed as 0.5)
[17] = at 50.0 µM (retest, dose inferred, filed as 5.0)

Measured: growth inhibition

CC1(C)C(C=O)=CCC1CC(N)=O (centres undefined)
inactive: [1]; at 1.2 µM -1% | [1]; at 3.7 µM -1% | [1]; at 11.0 µM 0% | [1]; at 33.0 µM 7% | [2]; at 1.2 µM -1% | [2]; at 3.7 µM 0% | [2]; at 11.0 µM 2% | [2]; at 33.0 µM 3% | [2]; at 100.0 µM 29% | [3]; at 1.2 µM 1% | [3]; at 3.7 µM -2% | [3]; at 11.0 µM 0% | [3]; at 33.0 µM 20% | [4]; at 1.2 µM -1% | [4]; at 3.7 µM -1% | [4]; [16] -2% | [4]; at 11.0 µM -1% | [4]; at 33.0 µM 1% | [4]; [17] 43% | [4]; at 100.0 µM 40% | [5]; at 1.2 µM 0% | [5]; at 3.7 µM 2% | [5]; [16] 4% | [5]; at 11.0 µM 1% | [5]; at 33.0 µM 7% | [5]; [17] 39% | [6]; at 1.2 µM -3% | [6]; at 3.7 µM -2% | [6]; at 11.0 µM -3% | [6]; at 33.0 µM 6% | [7]; [16] -3% | [7]; [17] -2% | [8]; at 1.2 µM -5% | [8]; at 3.7 µM -2% | [8]; at 11.0 µM -1% | [8]; at 33.0 µM -2% | [8]; at 100.0 µM 12% | [9]; [16] -3% | [9]; [17] 4% | [9]; at 50.0 µM 38.4% | [10]; at 1.2 µM -3% | [10]; at 3.7 µM -7% | [10]; [16] -19% | [10]; at 11.0 µM -2% | [10]; at 33.0 µM -5% | [10]; [17] -8% | [11]; at 1.2 µM 2% | [11]; at 3.7 µM 0% | [11]; at 11.0 µM 4% | [11]; at 33.0 µM 9% | [12]; at 1.2 µM -1% | [12]; at 3.7 µM 4% | [12]; at 11.0 µM 6% | [12]; at 33.0 µM 23% | [13]; [16] -6% | [14]; at 1.2 µM 0% | [14]; at 3.7 µM 0% | [14]; at 11.0 µM 22% | [14]; at 33.0 µM 6% | [14]; at 100.0 µM 54%
active: [1]; at 100.0 µM 80% | [3]; at 100.0 µM 93% | [4]; at 50.0 µM 98.5% | [5]; at 50.0 µM 98% | [5]; at 100.0 µM 96% | [6]; at 100.0 µM 99% | [7]; at 50.0 µM 87.3% | [10]; at 50.0 µM 99.2% | [10]; at 100.0 µM 93% | [11]; at 100.0 µM 96% | [12]; at 100.0 µM 99% | [13]; [17] 71% | [13]; at 50.0 µM 88.7%

CCCCC(=O)c1c(O)nc2sccn2c1=O
active: [1]; at 33.0 µM 96% | [1]; at 100.0 µM 98% | [2]; at 33.0 µM 94% | [2]; at 100.0 µM 98% | [3]; at 33.0 µM 94% | [3]; at 100.0 µM 95% | [4]; at 11.0 µM 82% | [4]; at 33.0 µM 97% | [4]; [17] 85% | [4]; at 50.0 µM 85.4% | [4]; at 100.0 µM 98% | [5]; at 11.0 µM 82% | [5]; at 33.0 µM 97% | [5]; [17] 88% | [5]; at 50.0 µM 85.3% | [5]; at 100.0 µM 98% | [6]; at 11.0 µM 98% | [6]; at 33.0 µM 98% | [6]; at 100.0 µM 98% | [7]; at 50.0 µM 89.2% | [8]; at 33.0 µM 78% | [8]; at 100.0 µM 89% | [10]; at 33.0 µM 94% | [10]; [17] 92% | [10]; at 50.0 µM 87.2% | [10]; at 100.0 µM 96% | [11]; at 3.7 µM 74% | [11]; at 11.0 µM 95% | [11]; at 33.0 µM 97% | [11]; at 100.0 µM 98% | [12]; at 11.0 µM 92% | [12]; at 33.0 µM 97% | [12]; at 100.0 µM 98% | [13]; [17] 95% | [13]; at 50.0 µM 83.4% | [14]; at 11.0 µM 72% | [14]; at 33.0 µM 95% | [14]; at 100.0 µM 97%
inactive: [1]; at 1.2 µM 8% | [1]; at 3.7 µM 18% | [1]; at 11.0 µM 64% | [2]; at 1.2 µM 25% | [2]; at 3.7 µM 29% | [2]; at 11.0 µM 52% | [3]; at 1.2 µM 2% | [3]; at 3.7 µM 7% | [3]; at 11.0 µM 58% | [4]; at 1.2 µM 14% | [4]; at 3.7 µM 31% | [4]; [16] 30% | [5]; at 1.2 µM 22% | [5]; at 3.7 µM 17% | [5]; [16] 10% | [6]; at 1.2 µM 22% | [6]; at 3.7 µM 68% | [7]; [16] 5% | [7]; [17] 28% | [8]; at 1.2 µM 9% | [8]; at 3.7 µM 5% | [8]; at 11.0 µM 26% | [9]; [16] 22% | [9]; [17] 37% | [9]; at 50.0 µM 53% | [10]; at 1.2 µM 6% | [10]; at 3.7 µM 11% | [10]; [16] 47% | [10]; at 11.0 µM 62% | [11]; at 1.2 µM 27% | [12]; at 1.2 µM 33% | [12]; at 3.7 µM 55% | [13]; [16] 63% | [14]; at 1.2 µM 17% | [14]; at 3.7 µM 20%

COC(=O)CSc1nnc(CSc2ccc(Cl)cc2)n1-c1ccccc1
active: [10]; [17] 75% | [10]; at 50.0 µM 74.5%
inactive: [1]; at 1.2 µM 1% | [1]; at 3.7 µM 3% | [1]; at 11.0 µM 5% | [1]; at 33.0 µM 12% | [1]; at 100.0 µM 5% | [2]; at 1.2 µM -1% | [2]; at 3.7 µM -2% | [2]; at 11.0 µM -3% | [2]; at 33.0 µM 0% | [2]; at 100.0 µM 2% | [3]; at 1.2 µM -2% | [3]; at 3.7 µM 0% | [3]; at 11.0 µM -2% | [3]; at 33.0 µM -5% | [3]; at 100.0 µM -11% | [4]; at 1.2 µM 2% | [4]; at 3.7 µM 4% | [4]; [16] -16% | [4]; at 11.0 µM 9% | [4]; at 33.0 µM 15% | [4]; [17] 15% | [4]; at 50.0 µM 6.25% | [4]; at 100.0 µM 12% | [5]; at 1.2 µM -3% | [5]; at 3.7 µM -1% | [5]; [16] -9% | [5]; at 11.0 µM 3% | [5]; at 33.0 µM 10% | [5]; [17] 18% | [5]; at 50.0 µM 16.9% | [5]; at 100.0 µM 12% | [6]; at 1.2 µM 0% | [6]; at 3.7 µM 2% | [6]; at 11.0 µM 10% | [6]; at 33.0 µM 15% | [6]; at 100.0 µM 13% | [7]; [16] -11% | [7]; [17] 68% | [7]; at 50.0 µM 58.5% | [9]; [16] -6% | [9]; [17] 43% | [9]; at 50.0 µM 44% | [10]; at 1.2 µM -1% | [10]; at 3.7 µM 6% | [10]; [16] 7% | [10]; at 11.0 µM 22% | [10]; at 33.0 µM 46% | [10]; at 100.0 µM 57% | [15]; at 1.2 µM -1% | [15]; at 3.7 µM 1% | [15]; at 11.0 µM -1% | [15]; at 33.0 µM 1% | [15]; at 100.0 µM 4% | [11]; at 1.2 µM -1% | [11]; at 3.7 µM -1% | [11]; at 11.0 µM 2% | [11]; at 33.0 µM 9% | [11]; at 100.0 µM 14% | [12]; at 1.2 µM -2% | [12]; at 3.7 µM -3% | [12]; at 11.0 µM 2% | [12]; at 33.0 µM 13% | [12]; at 100.0 µM 15% | [13]; [16] -11% | [13]; [17] 32% | [13]; at 50.0 µM 7% | [14]; at 1.2 µM -1% | [14]; at 3.7 µM 2% | [14]; at 11.0 µM 4% | [14]; at 33.0 µM 8% | [14]; at 100.0 µM 9%
